The text below walks through data of PubChem BioAssay (Tox21).

The structures appear in SMILES notation. A number with no mark means an inactive call. Calls follow the shape of the dose curve; as a rule, active = well fitted curve in the direction sought with a large enough effect in the repeat runs; inconclusive = weak or mixed curves; inactive = flat fitted curve, though single readings scatter.
% is scaled to controls: 0 for no effect and ±100 for the full control effect.

This assay is described as follows: qHTS assay to test for compound auto fluorescence at 460 nm (blue) in HEK293 cells (AID 720678). Conditions: blue autofluorescence 405/460 nm; series mostly up to 91.3 µM; fluorescence, % of triamterene: at the top concentration. The source says:
National Center for Advancing Translational Sciences [NCATS]
NIH Chemical Genomics Center [NCGC]
U.S. Environmental Protection Agency [EPA]
National Institutes of Environmental Health Sciences [NIEHS]
National Toxicology Program [NTP]
U.S. Food and Drug Administration [FDA]
Compound auto fluorescence often interferes with screening of the compound library against various biological targets and signaling pathways. Some of these compounds may have fluorophoric properties. Such properties may interfere with the assay outputs resulting in false positives and/or negatives. To decrease such complications and ensure the compound activities are relevant in terms of biological response, the Tox21 10K compound library was screened for auto fluorescence.
From the fluorophores used as reporter signals in our screening assays, the auto fluorescence equivalencies of compounds against three fluorophores have been evaluated: Triamterene, Fluorescein and Rose Bengal sodium for blue, green and red fluorescence, respectively. The fluorescence intensities were measured using Excitation/Emission wavelengths at 405/460nm, 485/535nm and 540/590nm for blue, green and red labels, respectively. This assay includes the blue fluorescence data.
Tox21 Assay Protocol Summary:
2,000 HEK293 cells in 5 uL of culture medium containing 10% dialyzed FBS per well were dispensed into black wall/clear bottom 1536-well plates using a Multidrop Combi Dispenser (Thermo Scientific). The assay plates were incubated for 4-5 hr at 37C to allow cell attachment to the well bottom, followed by the transfer of 23 nL compound or DMSO vehicle by a pintool work station (Kalypsys, San Diego, CA). After the assay plates were incubated overnight at 37C and 5% CO2, fluorescence intensities in the assay plates were measured by an Envision (PerkinElmer, Shelton, CT) plate reader using three labels for measuring blue, green and red fluorescence at […] 460, 535 and 590nm respectively.
In general terms: qHTS replaces the single test concentration by a dilution series.
With `Nc1nc(N)nc(N)n1`, the “fluorescence, % of triamterene” value was -0.187%.

With `O=[N+]([O-])c1ccccc1CCl`, the “fluorescence, % of triamterene” value was 0.145% [at 95.7 µM].

As to `CCOC(=O)[C@]1(c2ccccc2)Oc2ccccc2[C@@H]1N`, the “fluorescence, % of triamterene” value was 0.0877%.

`C=CC(C)=O`: the “fluorescence, % of triamterene” value is 0.124%.

For the compound `COC(=O)c1cncn1C(C)c1ccccc1` (stereo not given), the “fluorescence, % of triamterene” value was -0.186% [at 46 µM].

Take `CCCC(=O)Cl`: the “fluorescence, % of triamterene” value was -0.123%.

Consider `CCOc1nc(F)cc2nc(S(=O)(=O)Nc3c(Cl)cccc3Cl)nn12`, for which the “fluorescence, % of triamterene” value is 0.263%.

On to `CO[C@@H]1[C@H](OC(=O)NC(=O)CCl)CC[C@]2(CO2)[C@H]1[C@@]1(C)O[C@@H]1CC=C(C)C`, for which the fluorescence, % of triamterene is 0.0741% [at 18.6 µM].

As to `CNP(=O)(OC)Oc1ccc(C(C)(C)C)cc1Cl` (stereo not given), the “fluorescence, % of triamterene” value was -0.0811%.

Regarding `CCOP(=S)(Oc1ccc([N+](=O)[O-])cc1)c1ccccc1` (stereo not given), the “fluorescence, % of triamterene” value was 0.0435%.

On to `C=C(C#N)CCC#N`, for which the “fluorescence, % of triamterene” value was 0.0716%.

For the compound `O=[N+]([O-])c1cc(C(F)(F)F)cc([N+](=O)[O-])c1Cl`, the “fluorescence, % of triamterene” value was -0.751%.

As for `Cc1ccc2ccccc2c1`, the “fluorescence, % of triamterene” value was 0.0221%.

On to `CCc1ccc(C(=O)NN(C(=O)c2cc(C)cc(C)c2)C(C)(C)C)cc1`, for which the “fluorescence, % of triamterene” value is -0.36%.

For the compound `Clc1ccc(C(OCCN2CCCCC2)c2ccccc2)cc1` (stereo not given), the fluorescence, % of triamterene was 0.0368% [at 18.6 µM].

For `CC(Cl)C(C)Cl` (stereo not given), the “fluorescence, % of triamterene” value was -0.0417%.

Regarding `O=Cc1ccc(Cl)cc1Cl`, the “fluorescence, % of triamterene” value was 0.174%.

For `CCCCN(N=O)C(=N)N[N+](=O)[O-]`, the “fluorescence, % of triamterene” value is 0.0354% [at 95.7 µM].

Take `CC(C)=CCOc1c2occc2cc2ccc(=O)oc12`: the “fluorescence, % of triamterene” value is 0.365% [at 46 µM].

With `O=C(O)C1(c2ccc3c(c2)OC[C@H](Cc2ccc(-c4ccccc4)cc2)[C@H]3O)CCCC1`, the “fluorescence, % of triamterene” value is -0.0879%.

Turning to `O=C(O)C(F)(F)C(F)(F)C(F)(F)C(F)(F)C(F)(F)C(F)(F)C(F)(F)C(F)(F)C(F)(F)C(F)(F)F`, the “fluorescence, % of triamterene” value is -0.0161%.

With `CCC(Cl)CCl` (stereo not given), the “fluorescence, % of triamterene” value is -0.0516%.

Regarding `C=CCCl`, the “fluorescence, % of triamterene” value is 0.0281% [at 95.7 µM].

`CC(=O)c1cc2c(cc1C)C(C)(C)C(C)CC2(C)C` (stereo not given): the “fluorescence, % of triamterene” value is 0.17%.

Consider `CC(C)(C)c1cc([N+](=O)[O-])cc([N+](=O)[O-])c1O`, for which the “fluorescence, % of triamterene” value is -0.846%.

As for `CCBr`, the “fluorescence, % of triamterene” value was 0.0233% [at 95.7 µM].

`CN1C[C@H](CNC(=O)OCc2ccccc2)C[C@@H]2c3cccc4c3c(cn4C)C[C@H]21`: the “fluorescence, % of triamterene” value is 0.562% [at 46 µM].

`ClCC(Br)CBr` (stereo not given): the “fluorescence, % of triamterene” value is -0.0093%.

Regarding `O=S(=O)(O)C(F)(F)C(F)(F)C(F)(F)C(F)(F)F`, the “fluorescence, % of triamterene” value was -0.162% [at 95.7 µM].

In the case of `COc1cc(Cl)c(OC)cc1Cl`, the “fluorescence, % of triamterene” value was -0.15%.

As to `CCOC(=O)C(Cl)C(C)=O` (stereo not given), the “fluorescence, % of triamterene” value is -0.0239% [at 95.7 µM].

For `O=C1c2ccccc2C(=O)C1C(=O)C(c1ccccc1)c1ccccc1`, the “fluorescence, % of triamterene” value was 0.147% [at 46 µM].

Consider `COC1=CC(=O)O[C@@H](CCc2ccccc2)C1`, for which the “fluorescence, % of triamterene” value is -0.204% [at 95.7 µM].

With `NCCCNCCCN`, the “fluorescence, % of triamterene” value is 0.195% [at 95.7 µM].

For `CC1(C)[C@H](C=C(Cl)Cl)[C@@H]1C(=O)O[C@@H](C#N)c1cccc(Oc2ccccc2)c1`, the “fluorescence, % of triamterene” value is 0.0359%.

As for `OC(c1ccc(Cl)cc1)(c1ccc(Cl)cc1)c1cccnc1`, the “fluorescence, % of triamterene” value was 0.0241%.

Consider `C[N+](C)(C)CCCl`, for which the “fluorescence, % of triamterene” value was -0.0417% [at 95.7 µM].

Regarding `CCOP(=O)(OCC)SCCSCC`, the “fluorescence, % of triamterene” value is 0.0063%.

Take `N#C/C(N)=C(/N)C#N`: the “fluorescence, % of triamterene” value is 1.68%.

`Nc1nc(=S)[nH][nH]1`: the “fluorescence, % of triamterene” value was -0.281%.
